# Source: PubChem BioAssay AID743287 (Broad Institute, 2014)
# Several values for one entry are separate records, joined by “and”; a condition that tells them apart may be missing. Equal entries are not always repeated. In all, about 370,000 compounds went through this assay and about 2,300 (0.62%) were called active.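 How the source made its calls: active means lowest replicate activation of at least 40%, so every replicate reaches that level; inactive means the rest.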 The entries come from a sample that favours actives as a whole.
# Test: GLuc luminescence reporter in INS-1E cells, primary screen for activators of glucose-dependent secretion of insulin (AID 743287);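 further: 0% = median of neutral control wells and 100% = median of IBMX positive control wells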
# Details: INS-1E GLuc reporter insulin secretion, 2-3 h, at 16.6 µM, active compounds read high
row,Structure (SMILES),activation
1,O=C(Nc1ccc(S(=O)(=O)Nc2ncccn2)cc1)c1cncc(Br)c1,1.33% (inactive)
2,O=S(=O)(NCCc1ccc(Cl)cc1)c1cccs1,-20.9% (inactive)
3,Cc1ccc2nc(CN(C)C(=O)[C@@H](Cc3ccccc3)NC(=O)[C@H]3O[C@@H](n4ccc(=O)[nH]c4=O)[C@H](O)[C@@H]3O)[nH]c2c1,42.3% (active)
4,Cc1ccnc(NS(=O)(=O)c2ccc(NC(=O)c3oc4ccc(F)cc4c3C)cc2)n1,17.6% (inactive)
5,CO[C@H]1CN(C)C(=O)c2cc(NS(=O)(=O)c3ccccc3C)ccc2OC[C@@H](C)NC[C@@H]1C,2.17% (inactive)
6,CCCc1cc(=O)n2[nH]c(C)c(-c3ccc(Cl)cc3)c2n1,43.7% (active)
7,C=CCOc1ccc(/C=N/NC(=O)C(C)Sc2ccccn2)cc1OCC (centres undefined),26.6% (inactive)
8,CCc1nc2c(OCCC3CCCCC3)cccn2c1N(C)C(=O)c1ccco1,42% (active)
9,CCC(=O)N1C[C@H](C)[C@H](OC)CN(C)C(=O)c2ccc(NC(=O)Nc3ccc(Cl)cc3)cc2OC[C@H]1C,-31.9% (inactive)
10,C=CCN(CC=C)S(=O)(=O)c1ccc(C(=O)Nc2sc3c(c2C(N)=O)CCCCC3)cc1,47.2% (active)
11,COCCCNC(=O)CNC(=O)c1nn(-c2ccc(OC)cc2)c(=O)c2ccccc12,5.37% (inactive)
12,OC(c1ccccc1)(c1ccccc1)C1CCN(CCCOc2ccc(-c3ccsc3)cc2)CC1,83.7% (active)
13,Nc1nc2c(Br)ccc(Br)c2cc1C(=O)NCCc1ccccc1,41.1% (active)
14,O=c1[nH]c2ccccc2n1C1CCN(CCOc2ccccc2)CC1,-4.23% (inactive)
15,COc1ccccc1S(=O)(=O)N[C@@H]1C=C[C@H](CC(=O)NCc2cccc(F)c2)O[C@H]1CO,10.3% (inactive)
16,C[C@@H]1CN([C@H](C)CO)C(=O)c2cccc(NC(=O)CCCCCC(=O)Nc3ccccc3N)c2O[C@H]1CN(C)Cc1ccc(Oc2ccccc2)cc1,-51.6% (inactive)
17,CCOC(=O)c1cnc2c(c(C)nn2CC)c1Cl,7.57% (inactive)
18,C[C@H](CO)N1C[C@H](C)[C@@H](CN(C)C(=O)C2CCCCC2)OCCCC[C@H](C)Oc2ccc(N(C)C)cc2C1=O,-2.98% (inactive)
19,O=C(c1cnccn1)N1CC(=O)N2[C@H](C1)[C@@H](c1ccc(C#CC3CCCCC3)cc1)[C@@H]2CO,1.34% (inactive)
20,O=C(CN1CCCCCC1)Nc1ccc(Br)cc1[N+](=O)[O-],7% (inactive)
21,CN(C)C(=O)c1ccc(-c2ccc(C3[C@@H]4CN(C(=O)Nc5ccccc5)C[C@H]3N4)cc2)cc1 (some centres undefined),-5.33% (inactive)
22,C[C@@H]1CCCCO[C@H](CN(C)C(=O)Cc2ccccc2)[C@H](C)CN([C@@H](C)CO)C(=O)c2cc(NS(=O)(=O)c3ccc(F)cc3)ccc2O1,-21.1% (inactive)
23,Cc1ccnc(NS(=O)(=O)c2ccc(NC(=O)c3ccc(S(=O)(=O)N(C)C)cc3)cc2)n1,7.95% (inactive)
24,COc1ccc(CN(C)C(=O)Cc2ccsc2)c(OC)c1OC,-7.45% (inactive)
25,O=C(Nc1cc(F)ccc1F)N1CC(=O)N2[C@H](CO)[C@@H](c3ccc(-c4cccnc4)cc3)[C@@H]2C1,13.1% (inactive)

row,Structure (SMILES),activation
1,COc1ccccc1CN1[C@@H]2CNC[C@H]1C2c1ccc(-c2cccc(C#N)c2)cc1 (some centres undefined),0.586% (inactive) and -8.29% (inactive)
2,CCOC(=O)c1oc2ccccc2c1NC(=O)c1cccs1,77.1% (active)
3,CC(=O)Nc1cc(-c2ccc(N3CCN(C)CC3)cc2)cn2c(-c3cccc(C(=O)N(C)C)c3)cnc12,40.3% (active)
4,CC(C)CC#Cc1ccc2c(c1)O[C@H](CN(C)Cc1cccnc1)[C@H](C)CN([C@@H](C)CO)S2(=O)=O,-26.2% (inactive)
5,Cc1ccc(C)c(NC(=O)C2CCCN2C(=O)OC(C)(C)C)c1 (centres undefined),-3.08% (inactive)
6,CNC[C@H]1Oc2ccc(NS(=O)(=O)c3ccccc3)cc2CC(=O)N([C@H](C)CO)C[C@@H]1C,3.16% (inactive)
7,O=C(O)c1ccc(-n2nc(-c3ccccc3)c3ccccc3c2=O)cc1,65.3% (active)
8,CC(C)NC(=O)N1CCCCN2[C@H](CO)[C@@H](c3ccc(Br)cc3)[C@H]2C1,1.31% (inactive)
9,N#Cc1ccc(OCCCN2CCC(C(O)(c3ccccc3)c3ccccc3)CC2)c(F)c1,-32.8% (inactive)
10,C[C@H](CO)N1C[C@H](C)[C@@H](CN(C)C(=O)Nc2cc(F)ccc2F)Oc2cc(C#CC3CC3)ccc2S1(=O)=O,-8.09% (inactive)
11,Cc1ccc2[nH]c(=O)c(CN(C)S(=O)(=O)c3cccc4nonc34)cc2c1,6.21% (inactive)
12,CN(C)C(=O)N1CCN(C(=O)[C@@H](Cc2ccccc2)NC(=O)[C@H]2O[C@@H](n3ccc(N)nc3=O)[C@H](O)[C@@H]2O)CC1,13.5% (inactive)
13,COc1ccc(OC)c(NC(=O)c2cnn(-c3ccccc3Cl)c2NC(=O)c2ccco2)c1,-0.082% (inactive)
14,O=C(CSc1nnnn1C1CCCC1)Nc1ccc2c(c1)OCCO2,4.25% (inactive)
15,CN(C)C(=O)[C@@H]1[C@@H](CO)[C@@H]2Cn3c(cccc3=O)[C@H]1N2C(=O)c1ccc(F)cc1,7.45% (inactive)
16,CN1C(=O)c2cc(NC(=O)C3CCC3)ccc2OC[C@@H]2O[C@@H](CC(=O)NCc3ccccc3F)CC[C@@H]21,19.7% (inactive)
17,COc1ccc2c3c([nH]c2c1)[C@H](CO)N(Cc1nccs1)CC31CCN(Cc2ccncc2)CC1,3% (inactive)
18,CCCSc1nc2[nH]ncc2c(=O)[nH]1,53.9% (active)
19,C=CCn1cc(Cl)cc(C(=O)Nc2ccccc2)c1=O,98.4% (active)
20,CNC[C@@H]1Oc2ccc(N(C)C)cc2CC(=O)N(C)C[C@@H]1C,2% (inactive)
21,CCOc1ccc(CCNC(=O)COC(=O)c2c(OC)cccc2OC)cc1OCC,19.6% (inactive)
22,CC(C)NC(=O)N(C)C[C@@H]1Oc2ncc(C3=CCCCC3)cc2C(=O)N([C@H](C)CO)C[C@@H]1C,-12.5% (inactive)
23,O=C(CN1CCCCC1)Nc1ccccc1C(=O)NC1CC1,22.4% (inactive)
24,O=C(COC(=O)/C=C/c1ccc(Cl)cc1)NC1CCS(=O)(=O)C1 (centres undefined),14.8% (inactive)
25,C/C=C/c1ccc2c(c1)O[C@H](CN(C)C)[C@H](C)CN([C@H](C)CO)S2(=O)=O,14.9% (inactive)

row,Structure (SMILES),activation
1,C[C@H](CO)N1C[C@H](C)[C@H](CN(C)S(C)(=O)=O)Oc2ncc(C3=CCCC3)cc2C1=O,23.9% (inactive)
2,O=C(NCCS(=O)(=O)NCc1ccc(Cl)cc1)c1ccccc1,18.7% (inactive)
3,Cc1ccc2c(Cl)c(C(=O)Nc3nn[nH]n3)sc2c1,-4.19% (inactive)
4,Cc1ccnc(NS(=O)(=O)c2ccc(NC(=O)c3oc4ccccc4c3C)cc2)n1,-7.58% (inactive)
5,COCC(=O)N(C)C[C@H]1Oc2cc(Br)ccc2S(=O)(=O)N([C@H](C)CO)C[C@H]1C,46.1% (active)
6,O=C1CNC[C@H]2[C@@H](c3ccc(C4=CCCC4)cc3)[C@@H](CO)N12,2.03% (inactive)
7,N#Cc1ccc(-c2ccc([C@@H]3[C@H]4CNC[C@@H]3N4Cc3cc(F)ccc3F)cc2)cc1,137% (active)
8,Cc1ccc(OCCC(=O)OCC(=O)N2c3ccccc3NC(=O)C2(C)C)cc1,-29.1% (inactive)
9,O=C(C[C@H]1C=C[C@H](NC(=O)Nc2cc(F)ccc2F)[C@@H](CO)O1)NCc1ccccn1,2.32% (inactive)
10,CO[C@H]1CN(C)C(=O)c2cc(NC(C)=O)ccc2OC[C@H](C)N(C(=O)CN(C)C)C[C@@H]1C,13.5% (inactive)
11,C[C@@H]1CN([C@H](C)CO)C(=O)Cc2cc(NC(=O)Nc3ccc(C(F)(F)F)cc3)ccc2O[C@@H]1CN(C)S(=O)(=O)c1ccccc1,7.64% (inactive)
12,CCC(=O)N1C[C@@H](C)[C@H](OC)CN(C)C(=O)c2ccc(NC(=O)C3CCOCC3)cc2OC[C@@H]1C,8.65% (inactive)
13,COc1ccc(CCNC(=O)CCC(=O)NC2CCCCC2)cc1OC,-1.71% (inactive)
14,O=C(c1cnccn1)N1CC(=O)N2[C@H](C1)[C@@H](c1ccc(C3=CCCCC3)cc1)[C@@H]2CO,-9.9% (inactive)
15,O=c1c2ccccc2c(-c2ccccc2)nn1-c1ccccn1,53.1% (active)
16,COc1ccc(S(=O)(=O)N(C)C[C@H]2Oc3c(NS(=O)(=O)c4cccs4)cccc3C(=O)N([C@H](C)CO)C[C@@H]2C)cc1,-10.4% (inactive)
17,Cc1ccc2c(C)c(C(=O)N(C)CCC3CCCCO3)oc2c1C (centres undefined),0.532% (inactive)
18,C[C@@H]1CCCCO[C@@H](CN(C)C(=O)CCCN(C)C)[C@@H](C)CN([C@H](C)CO)C(=O)c2cc(NC(=O)CCCN(C)C)ccc2O1,12.7% (inactive)
19,C[C@@H]1CN([C@H](C)CO)C(=O)c2cccc(NC(=O)c3ccncc3)c2O[C@@H]1CN(C)S(=O)(=O)c1cn(C)cn1,8.83% (inactive)
20,Cc1ccc(-c2cc(C(=O)Nc3nn[nH]n3)c3ccccc3n2)c(C)c1,63.4% (active)
21,Cc1ccc(-c2cc(=O)[nH]c(NCc3ccccc3)n2)cc1,0.61% (inactive)
22,COc1ccc2c3c(n(C)c2c1)[C@@H](CO)NCC31CN(S(=O)(=O)c2cccc(C)c2)C1,14.9% (inactive)
23,CCOc1ccc(C(C)=O)cc1COC(=O)CN1C(=O)NC2(CCCC2)C1=O,241% (active)
24,C[C@H]1CCCCO[C@@H](CN(C)Cc2ccc3c(c2)OCO3)[C@@H](C)CN([C@@H](C)CO)C(=O)c2cc(NS(=O)(=O)c3ccc(F)cc3)ccc2O1,-26% (inactive)
